13 compounds from PubChem BioAssay (NCATS) can be followed below.

A number with no mark means an inactive call. Records with an inconclusive call do not appear. Active and inactive are the calls of the source. Calls come from the whole dose curve; as a rule, active = well fitted curve in the direction sought with a large enough effect; inconclusive = small, poorly fitted or top-dose-only effect, or another doubt; inactive = no such curve, though single readings can be large; an effect the other way counts as inactive or inconclusive.

Assay [1] in a line: Quantitative High-Throughput drug screen in 47 multiple myeloma cell lines against the NCATS MIPE library collection: SKMM1_PLB cell viability assay (AID 1919863). Note: nearly all actives have a fitted effect of over 35% in size. The note with it: SKMM1 myeloma viability, CellTiter-Glo ATP, 48 h; viability: hits give low values. Summed up:
(§1)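 MIPE 4.0 approved/investigational drugs; 500 cells/well; 48 h 37 °C humidified 5% CO2; CTG luminescence readout; DMSO = 100%, media = 0% viability.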
In general terms: In ATP-based viability assays light output follows the ATP content of the culture.

A short description of assay [2]: Quantitative High-Throughput drug screen in 47 multiple myeloma cell lines against the NCATS MIPE library collection: XG1_PLB cell viability assay (AID 1919866). Note: nearly all actives have a fitted effect of over 35% in size. Note: potency is the fitted concentration of half-maximal effect. Put shortly:
as §1

Assay [3] is described as follows: Quantitative High-Throughput drug screen in 47 multiple myeloma cell lines against the NCATS MIPE library collection: PE2_PLB cell viability assay (AID 1919869). Note: nearly all actives have a fitted effect of over 35% in size. Note: potency is the fitted concentration of half-maximal effect. Put shortly: as §1
Assay [4] in a line: Quantitative High-Throughput drug screen in 47 multiple myeloma cell lines against the NCATS MIPE library collection: PCM6_Riken cell viability assay (AID 1919870). Note: nearly all actives have a fitted effect of over 30% in size. Note: potency is the fitted concentration of half-maximal effect. Put shortly:
as §1

The nature of assay [5]: Quantitative High-Throughput drug screen in 47 multiple myeloma cell lines against the NCATS MIPE library collection: RPMI8226_ATCC cell viability assay (AID 1919871). Note: nearly all actives have a fitted effect of over 30% in size. Note: potency is the fitted concentration of half-maximal effect. Summed up: as §1
Assay [6] is described as follows: Quantitative High-Throughput drug screen in 47 multiple myeloma cell lines against the NCATS MIPE library collection: OPM2_DSMZ cell viability assay (AID 1919872). Note: nearly all actives have a fitted effect of over 30% in size. Note: potency is the fitted concentration of half-maximal effect. Put shortly:
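qHTS of the MIPE 4.0 collection: 500 myeloma cells/well, 48 h drug exposure at 37C in 5% CO2, then CellTiter-Glo for 5 min at room temperature before luminescence reading.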

The nature of assay [7]: Quantitative High-Throughput drug screen in 47 multiple myeloma cell lines against the NCATS MIPE library collection: KMS28BM_JCRB cell viability assay (AID 1919874). Note: nearly all actives have a fitted effect of over 35% in size. Put shortly:
as §1

For assay [8], the target named is Cytochrome P450 3A4 (Homo sapiens) (UniProt P08684). In words: qHTS for inhibitors of CYP3A4 against the NCATS DSHEA and TCM libraries (AID 1919971).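 Note: % is set by controls: 0 for no effect and ±100 for the full control effect; inhibition lowers luminescence from luciferin made by CYP3A4.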 Summed up:
(§2)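 Read-out is luminescence after P450-Glo detection (30 min, RT). Before that: 15 min compound–enzyme preincubation, then 30-45 min reaction with 1x NADPH regeneration solution, substrate concentration isoform-specific.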

For assay [9], the target named is Cytochrome P450 2D6 (Homo sapiens) (UniProt P10635). In words: qHTS for inhibitors of CYP2D6 against the NCATS DSHEA and TCM libraries (AID 1919972). Note: % is set by controls: 0 for no effect and ±100 for the full control effect. Put shortly: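 Luminescent P450-Glo read-out of CYP2D6 turnover of a luciferin substrate after NADPH-driven reaction of 30-45 min at room temperature. Compounds were first preincubated 15 min with enzyme at titrated concentrations; quinidine was the intraplate control.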
A general note: qHTS replaces the single test concentration by a dilution series.

Assay [10] concerns the target Cytochrome P450 2C9 (Homo sapiens) (UniProt P11712). In words: qHTS for inhibitors of CYP2C9 against the NCATS DSHEA and TCM libraries (AID 1919973).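 Note: luminogenic pro-luciferin CYP2C9 substrate turned into luciferin with NADPH regeneration; % is set by controls: 0 for no effect and ±100 for the full control effect.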 Summed up:
as §2

Assay [11] addresses Cytochrome P450 2C19 (Homo sapiens) (UniProt P33261). In words: qHTS for inhibitors of CYP2C19 against the NCATS DSHEA and TCM libraries (AID 1919974).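 Note: luminescence from luciferin released by CYP2C19 oxidation of a pro-luciferin substrate; % is set by controls: 0 for no effect and ±100 for the full control effect.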 Put shortly: as §2
The nature of assay [12]: KB-3-1 P-gp reporter qHTS against the NCATS DSHEA and TCM libraries (AID 1919975). Note: 0% is about no effect. Put shortly: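 Cell viability by CellTiter-Glo luminescence following ~72 h compound exposure (concentration-response). Uses parental, non-P-gp-overexpressing KB-3-1 line, 500 cells/well in DMEM/10% FBS, attached ~4 h before dosing.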
The target of assay [13] is Cytochrome P450 1A2 (Homo sapiens) (UniProt P05177). In words: qHTS for inhibitors of CYPIA2 against the NCATS DSHEA and TCM libraries (AID 1919976).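 Note: light from luciferin formed by CYP1A2 from a pro-luciferin substrate; % is set by controls: 0 for no effect and ±100 for the full control effect.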 Put shortly:
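CYP1A2 + luciferin substrate, 100 mM KPO4-type buffer; cmpd 15 min RT; 1x NADPH regen, 30-45 min RT dark; detection reagent 30 min RT; luminescence. Minus-enzyme wells as background; furafylline intraplate control.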

Assay [14] in a line: qHTS Counterscreen for compound interference against the NCATS DSHEA and TCM libraries (AID 1919978).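 Note: compounds preincubated with 1 µM D-luciferin or buffer before detection reagent; % of control where 0% means no effect.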 To be noted: firefly luciferase detection reagent interference, luminescence. Put shortly:
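With 1 uM D-luciferin or phosphate buffer only, compounds at final 19.5 nM–39.8 uM were incubated for 15 min at room temperature. Luciferase detection reagent was then added, and luminescence was measured after a further 30 min at room temperature.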

A short description of assay [15]: Quantitative High-Throughput drug screen in 47 multiple myeloma cell lines against the NCATS MIPE library collection: U266_ATCC cell viability assay (AID 1919864).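 For viability (% of DMSO control): 0% = media-only wells without cells and 100% = DMSO-only wells.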 Note: nearly all actives have a fitted effect of over 35% in size. Note: potency is the fitted concentration of half-maximal effect. Put shortly:
as §1

Assay [16] in a line: Quantitative High-Throughput drug screen in 47 multiple myeloma cell lines against the NCATS MIPE library collection: XG6_PLB cell viability assay (AID 1919865). Note: nearly all actives have a fitted effect of over 40% in size. Note: potency is the fitted concentration of half-maximal effect. Put shortly:
as §1

Assay [17] is described as follows: Quantitative High-Throughput drug screen in 47 multiple myeloma cell lines against the NCATS MIPE library collection: VP6_DJ cell viability assay (AID 1919867). Note: nearly all actives have a fitted effect of over 40% in size. Note: potency is the fitted concentration of half-maximal effect. Put shortly: as §1
Assay [18] in a line: Quantitative High-Throughput drug screen in 47 multiple myeloma cell lines against the NCATS MIPE library collection: UTMC2_PLB cell viability assay (AID 1919868).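 For viability (% of DMSO control): 100% = DMSO-only wells and 0% = media-only wells without cells.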 Note: nearly all actives have a fitted effect of over 55% in size. Note: potency is the fitted concentration of half-maximal effect. To be noted: CellTiter-Glo ATP luminescence, 48 h; viability (% of DMSO control): at 45.8 µM (top of the series). Put shortly:
as §1

Assay [19] in a line: Quantitative High-Throughput drug screen in 47 multiple myeloma cell lines against the NCATS MIPE library collection: KMS11_JCRBsus cell viability assay (AID 1919873). Note: nearly all actives have a fitted effect of over 50% in size. Note: potency is the fitted concentration of half-maximal effect. Put shortly:
as §1

Sequence of Cytochrome P450 2D6 (Homo sapiens) (P10635 whole entry, looked up): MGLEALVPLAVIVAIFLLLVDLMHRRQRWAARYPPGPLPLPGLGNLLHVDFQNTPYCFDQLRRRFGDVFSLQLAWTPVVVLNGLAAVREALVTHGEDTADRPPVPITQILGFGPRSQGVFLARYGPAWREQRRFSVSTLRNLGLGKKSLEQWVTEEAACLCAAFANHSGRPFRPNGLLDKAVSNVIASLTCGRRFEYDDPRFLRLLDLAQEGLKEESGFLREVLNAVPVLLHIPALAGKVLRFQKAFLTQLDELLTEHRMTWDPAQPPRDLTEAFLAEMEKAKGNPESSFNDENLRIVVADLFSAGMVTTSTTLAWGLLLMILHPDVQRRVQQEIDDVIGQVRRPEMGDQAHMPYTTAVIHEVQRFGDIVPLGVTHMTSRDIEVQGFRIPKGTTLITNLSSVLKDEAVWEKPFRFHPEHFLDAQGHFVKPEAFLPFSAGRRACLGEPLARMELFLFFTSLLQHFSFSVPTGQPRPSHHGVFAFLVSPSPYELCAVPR
Sequence of Cytochrome P450 1A2 (Homo sapiens) (P05177 whole entry, looked up): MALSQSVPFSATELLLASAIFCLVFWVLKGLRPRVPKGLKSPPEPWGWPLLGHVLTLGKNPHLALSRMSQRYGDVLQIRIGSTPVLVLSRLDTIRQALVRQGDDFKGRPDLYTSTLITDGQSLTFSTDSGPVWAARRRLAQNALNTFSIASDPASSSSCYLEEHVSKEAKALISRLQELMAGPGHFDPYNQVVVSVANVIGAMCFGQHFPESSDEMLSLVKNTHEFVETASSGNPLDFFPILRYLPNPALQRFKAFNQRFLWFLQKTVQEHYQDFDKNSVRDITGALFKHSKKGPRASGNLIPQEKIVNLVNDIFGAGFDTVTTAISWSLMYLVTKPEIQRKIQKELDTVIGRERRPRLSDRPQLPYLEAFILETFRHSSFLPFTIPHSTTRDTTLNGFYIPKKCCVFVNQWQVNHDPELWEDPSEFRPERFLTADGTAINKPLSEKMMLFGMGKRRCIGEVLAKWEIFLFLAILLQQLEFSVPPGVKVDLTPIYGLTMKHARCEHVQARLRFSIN
Sequence of Cytochrome P450 3A4 (Homo sapiens) (P08684 whole entry, looked up, canonical isoform): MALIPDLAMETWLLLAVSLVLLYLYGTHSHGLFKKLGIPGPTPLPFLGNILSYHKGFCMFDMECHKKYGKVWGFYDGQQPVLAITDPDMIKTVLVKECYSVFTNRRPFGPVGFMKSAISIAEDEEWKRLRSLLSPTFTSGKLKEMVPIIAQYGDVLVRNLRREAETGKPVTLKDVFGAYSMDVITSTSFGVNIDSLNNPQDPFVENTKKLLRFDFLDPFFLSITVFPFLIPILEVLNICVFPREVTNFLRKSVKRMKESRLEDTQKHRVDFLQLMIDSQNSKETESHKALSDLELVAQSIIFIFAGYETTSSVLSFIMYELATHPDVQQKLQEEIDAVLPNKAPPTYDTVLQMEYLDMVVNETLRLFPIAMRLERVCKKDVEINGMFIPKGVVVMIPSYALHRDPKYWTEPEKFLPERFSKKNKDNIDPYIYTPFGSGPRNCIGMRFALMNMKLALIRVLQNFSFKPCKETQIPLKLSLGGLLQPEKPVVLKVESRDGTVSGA
Sequence of Cytochrome P450 2C9 (Homo sapiens) (P11712 whole entry, looked up): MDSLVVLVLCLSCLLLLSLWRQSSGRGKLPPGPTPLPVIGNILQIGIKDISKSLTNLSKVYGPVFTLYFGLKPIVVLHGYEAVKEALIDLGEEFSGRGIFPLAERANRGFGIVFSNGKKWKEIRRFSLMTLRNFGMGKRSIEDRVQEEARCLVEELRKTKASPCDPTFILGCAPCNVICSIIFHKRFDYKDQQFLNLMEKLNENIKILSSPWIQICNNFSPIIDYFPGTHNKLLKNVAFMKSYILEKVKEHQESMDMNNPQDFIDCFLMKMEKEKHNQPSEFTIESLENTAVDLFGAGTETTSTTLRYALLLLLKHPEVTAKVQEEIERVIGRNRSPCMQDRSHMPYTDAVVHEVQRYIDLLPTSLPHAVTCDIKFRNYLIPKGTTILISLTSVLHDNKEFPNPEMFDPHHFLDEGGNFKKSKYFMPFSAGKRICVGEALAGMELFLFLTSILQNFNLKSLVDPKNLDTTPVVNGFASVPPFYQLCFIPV
Sequence of Cytochrome P450 2C19 (Homo sapiens) (P33261 whole entry, looked up): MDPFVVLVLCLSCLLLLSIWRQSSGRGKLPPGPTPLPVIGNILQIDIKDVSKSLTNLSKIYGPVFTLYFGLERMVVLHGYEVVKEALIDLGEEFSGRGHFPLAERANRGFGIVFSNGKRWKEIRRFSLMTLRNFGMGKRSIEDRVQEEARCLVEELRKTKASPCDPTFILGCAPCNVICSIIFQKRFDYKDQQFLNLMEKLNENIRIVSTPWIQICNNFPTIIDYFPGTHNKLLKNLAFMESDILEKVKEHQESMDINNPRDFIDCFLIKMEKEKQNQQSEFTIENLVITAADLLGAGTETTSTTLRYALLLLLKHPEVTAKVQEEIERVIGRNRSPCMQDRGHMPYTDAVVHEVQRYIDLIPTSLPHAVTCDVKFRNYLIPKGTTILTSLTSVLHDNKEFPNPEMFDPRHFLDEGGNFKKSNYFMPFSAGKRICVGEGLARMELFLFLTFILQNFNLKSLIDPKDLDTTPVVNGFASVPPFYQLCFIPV

With `NC(=O)c1cnccn1`, the viability in [1] is 112%. Further, the Potency result in assay [2], in assay [3], in assay [4], in [5], in assay [6] and in assay [7] was “inactive” each time. For the same compound, the outcome in [8], in assay [9], in assay [10], in [11], in assay [12] and in assay [13] was inactive. Moreover, the max response in assay [14] was 0.688%.

As for `C[C@H](NC(=O)Cc1cc(F)cc(F)c1)C(=O)N[C@@H]1C(=O)N(C)c2ccccc2-c2ccccc21`, the Potency in assay [15] was 16.6 µM (active); in assay [16] it was 4.69 µM (active); in assay [3] it was 5.9 µM (active); in assay [4], 5.26 µM (active). Further, the Potency result in assay [17] was “inactive”.

In the case of `O=C(Nc1nc2ccccc2n1CCN1CCOCC1)c1cccc([N+](=O)[O-])c1`, the Potency in [15] is 14.8 µM (active); in assay [16] it was 1.32 µM (active); in [2], 4.18 µM (active); in assay [3], 1.05 µM (active); in [4], 1.87 µM (active). Further, the Potency entry in assay [6] and in assay [7] was “inactive” each time.

For `NC[C@H](O)c1ccc(O)c(O)c1`, the Potency entry in assay [15], in assay [2] and in [6] was “inactive” in each case. For the same compound, the Potency is 2.96 µM (active) in assay [17] and 11.8 µM (active) in assay [3].

As for `CC(C)(N)C(=O)N[C@H](COCc1ccccc1)C(=O)N1CCC2(CC1)CN(S(C)(=O)=O)c1ccccc12`, the Potency entry in [6] is “inactive”.

For `NC(=O)c1ccc(-c2nc(-c3ccc4c(c3)OCCO4)c(-c3ccccn3)[nH]2)cc1`, the viability in assay [1] is 112%. The Potency is 23.5 µM (active) in assay [17] and 14.8 µM (active) in [6]. For the same compound, the Potency result in assay [18] and in [7] was “inactive” throughout.

In the case of `CCN(CC)CCCC(C)Nc1nc(C)cc(Nc2ccc3nc(C)cc(N)c3c2)n1` (centres undefined), the viability in assay [1] was 123%. The figures for the Potency in assay [17] and in assay [3] were 3.72 µM (active) and 10.5 µM (active), respectively. Besides, the Potency entry in assay [5], in assay [6], in assay [19] and in assay [7] was “inactive” throughout.

In the case of `COCCNCCCn1c(C(=O)CF)c(-c2ccc(C)cc2)c2c(N)ncnc21`, the Potency result in [15] and in [6] was “inactive” in each case. In addition, the Potency in assay [3] is 14.8 µM (active).

On to `Cc1n[nH]c(C)c1Cc1sc2c(c1C(=O)N1C[C@H](O)CO1)c(=O)n(C)c(=O)n2CC(C)C`, for which the Potency result in assay [16], in assay [17], in assay [4], in assay [6] and in assay [7] was “inactive” in each case. Besides, the Potency in assay [3] was 0.235 µM (active).

For `CCOC(=O)N[C@@H]1CC[C@@H]2[C@@H](C1)C[C@H]1C(=O)O[C@H](C)[C@H]1[C@@H]2C=Cc1ccc(-c2cccc(F)c2)cn1`, the values for the Potency in assay [2] and in assay [5] were 16.6 µM (active) and 18.7 µM (active), respectively. Moreover, the Potency result in assay [4] is “inactive”.

On to `Cc1cccc(-c2[nH]c(C(C)(C)C)nc2-c2ccc3nccnc3c2)n1`, for which the Potency in assay [16] was 3.32 µM (active); in [17], 2.96 µM (active); in assay [18], 2.64 µM (active); in assay [3], 2.09 µM (active). Besides, the Potency result in assay [6] is “inactive”.

Consider `NCCc1ccc(O)c(O)c1`, for which the Potency was 23.5 µM (active) in assay [15], 23.5 µM (active) in [17], 18.7 µM (active) in assay [5] and 13.2 µM (active) in [6]. In addition, the Potency result in assay [7] is “inactive”.

As for `CCCS(=O)(=O)Nc1ccc(F)c(C(=O)c2c[nH]c3ncc(-c4ccc(Cl)cc4)cc23)c1F`, the Potency in assay [15] is 5.26 µM (active); in [16], 2.96 µM (active); in assay [2] it was 7.43 µM (active); in assay [17], 18.7 µM (active); in assay [18], 14.8 µM (active); in assay [3], 11.8 µM (active). Also, the Potency in assay [4] was 5.26 µM (active); in assay [19] it was 8.33 µM (active).

For orientation: viability means a read-out of living cells in per cent, often relative to untreated cells.
